Results filed as inconclusive are left out. The source made the active and inactive calls. The calls were made as follows: active = hit-call score of the fitted dose curve at least 0.9, where 1 is the maximum; inconclusive = response in the unintended direction; inactive = score below 0.9.

Sequence of human Retinoic Acid Receptor gamma (RARg), RARG (gene 5916) (P13631 whole entry, looked up): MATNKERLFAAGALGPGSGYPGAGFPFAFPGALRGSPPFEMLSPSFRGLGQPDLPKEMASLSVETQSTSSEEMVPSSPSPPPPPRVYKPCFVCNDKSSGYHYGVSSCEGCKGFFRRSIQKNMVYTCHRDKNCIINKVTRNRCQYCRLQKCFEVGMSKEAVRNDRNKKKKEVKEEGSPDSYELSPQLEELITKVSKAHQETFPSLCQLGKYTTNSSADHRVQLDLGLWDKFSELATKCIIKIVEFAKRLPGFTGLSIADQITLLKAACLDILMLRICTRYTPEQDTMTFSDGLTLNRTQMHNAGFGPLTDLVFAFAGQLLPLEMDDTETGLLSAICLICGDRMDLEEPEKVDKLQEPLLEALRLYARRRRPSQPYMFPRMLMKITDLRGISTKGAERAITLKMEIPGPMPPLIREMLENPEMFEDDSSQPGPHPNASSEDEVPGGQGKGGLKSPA

This experiment deals with human Retinoic Acid Receptor gamma (RARg), RARG (gene 5916) (UniProt P13631). Put plainly: ATG_RARg_TRANS: Attagene TRANS-FACTORIAL HepG2 Assay for human Retinoic Acid Receptor gamma (RARg) (AID 2283009).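 As to AC50: AC50 is for reporter induction above DMSO meaning RARg activation.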 How it is done:
ATG_TRANS is a cell-based, multiplexed-readout assay that uses HepG2, a human liver cell line, with measurements taken at 24 hours after chemical dosing in a 24-well plate.ATG_RARg_TRANS is one of 30 assay component(s) measured or calculated from the ATG_TRANS assay. It is designed to make measurements of mRNA induction, a form of inducible reporter, as detected with fluorescence intensity signals by Reverse transcription polymerase chain reaction (RT-PCR) and Capillary electrophoresis technology.Data from the assay component ATG_RARg_TRANS was analyzed into 1 assay endpoint. This assay endpoint, ATG_RARg_TRANS, was analyzed in the positive analysis fitting direction relative to DMSO as the negative control and baseline of activity. Using a type of inducible reporter, measures of mRNA for gain-of-signal activity can be used to understand the reporter gene at the transcription factor-level as they relate to the gene RARG. Furthermore, this assay endpoint can be referred to as a primary readout, because this assay has produced multiple assay endpoints where this one serves a reporter gene function. To generalize the intended target to other relatable targets, this assay endpoint is annotated to the nuclear receptor intended target family, where the subfamily is non-steroidal.
Human liver HepG2 cells are transiently transfected with multiple reporter transcription units (MRTUs) in 6-well plates using FuGene 6 reagent (Roche; 3 ml FuGene/1 mg DNA). The MRTU constructs are regulated by a cis-regulating element (promoter). […] A major difference between the CIS and TRANS system is that in CIS activities of endogenous TFs are measured, whereas the TRANS assay evaluates changes in activities of exogenous, chimeric NR-Gal4 proteins. […] At the end of 24 hour incubation, total RNA was isolated using TriZol reagent (Invitrogen). The isolated RNA is then reverse-transcribed using oligo(dT) primer and Mo-MLV reverse transcriptase (Invitrogen) with DNAse I (Ambion) treatment for 30 min. The one-tenth of the produced cDNA was amplified by PCR using Taq DNA polymerase (Invitrogen) and two reporter sequence-specific primers. The PCR products were fluorescently labeled by primer extension with 6-arboxyfluorescein (6-FAM) 5'-labeled reporter sequence-specific primer (2 min at 95 C, 20 s at 68 C and 10 min at 72 C) and these products were digested with 5U of HpaI (New England Biolabs) for 2h at 37 C. […] The raw capillary electrophoresis data was processed using Attagraph software (Attagene).
Consider `CCCCCCCC(=O)N(C)C`, for which the compound was classed as inactive.

With `CCCCC1CCCCC(=O)O1` (stereo not given), the result was inactive.

On to `CC(CCO)CC(C)(C)C` (stereo not given), for which the result was inactive.

Turning to `N#CCCCC(C#N)CCC#N` (stereo not given), the outcome was inactive.

With `C#C[C@]1(O)CC[C@H]2[C@@H]3CCc4cc(O)ccc4[C@H]3CC[C@@]21C`, the call was inactive.

By AC50 is commonly meant the concentration at which the activity in the assay is half-maximal. For `CN1CCc2cccc3c2[C@H]1Cc1ccc(O)c(O)c1-3`, the half-maximal activity concentration (AC50) was 775 nM (active).

On to `O=c1cc(-c2ccc(O)cc2)oc2cc(O)cc(O)c12`, for which the compound was classed as inactive.

Regarding `CCCCCCCC1CCCC1=O` (stereo not given), the outcome was inactive.

Regarding `COC(=O)c1cccc(C(=O)OC)c1`, the compound was classed as inactive.

For `CC(=O)Nc1cc(S(=O)(=O)O)cc2cc(S(=O)(=O)O)c(N=Nc3ccccc3)c(O)c12`, the compound was called inactive.

Regarding `[Cu+]`, the result was inactive.

As to `CNC(=C[N+](=O)[O-])NCCSCc1ccc(CN(C)C)o1`, the outcome was inactive.

On to `CC(=O)C1C(=O)C=C(C)OC1=O` (stereo not given), for which the compound was classed as inactive.

For the compound `CC(O)CN` (stereo not given), the outcome was inactive.

Consider `CC1(C)CC(N)CC(C)(CN)C1` (stereo not given), for which the call was inactive.

For the compound `O=C(C=Cc1ccccc1)OCCCc1ccccc1`, the outcome was inactive.

Regarding `Cc1cc(O)c2c(c1)C(=O)c1cc(O)cc(O)c1C2=O`, the compound was classed as inactive.

Take `CC(=O)CC(C)(C)C1CCCCC1`: the result was inactive.

On to `Nc1cc([N+](=O)[O-])ccc1C(=O)O`, for which the outcome was inactive.

With `NC(N)=NC(N)=NCCc1ccccc1`, the outcome was inactive.

On to `CC(C)C(=O)c1ccccc1`, for which the outcome was inactive.

As for `CCOC(=O)CC1(C)OCC(C)O1` (stereo not given), the call was inactive.

As to `CCCCCCCCCCCCOC(C)=O`, the outcome was inactive.

On to `CC(C)(C)c1cccc(O)c1`, for which the compound was called inactive.

As for `NCCN1CCNCC1`, the call was inactive.

With `CCCO`, the compound was classed as inactive.

Regarding `CCCCCCCCCCCCCC(=O)OCC`, the outcome was inactive.

Turning to `CCOC(=O)C=Cc1ccccc1`, the result was inactive.

Turning to `C[C@]12CC[C@@H]3c4ccc(O)cc4CC[C@H]3[C@@H]1CC[C@@H]2O`, the result was inactive.

Regarding `CCCCCCCCCC(=O)OCC`, the compound was classed as inactive.

On to `CCCCCCCCOC(=O)c1ccc(O)cc1`, for which the call was inactive.

As for `CCC(C)C1CCCCC1=O` (stereo not given), the compound was classed as inactive.

`NC(=O)NC(N)=O`: the compound was called inactive.

For `Nc1ccc(N)c([N+](=O)[O-])c1`, the compound was called inactive.

As to `OCCN1CCOCC1`, the compound was called inactive.

With `O=Cc1ccccc1O`, the result was inactive.

In the case of `OC[C@@H](O)[C@H](O)[C@@H](O)[C@@H](O)CO`, the compound was classed as inactive.

In the case of `CCCCOCCOC(=O)c1ccccc1C(=O)OCCOCCCC`, the compound was classed as inactive.

`CCC(C)(C)C1CCC(=O)CC1`: the outcome was inactive.

For `C=C(C)C(=O)OCCN(C)C`, the compound was classed as inactive.

For the origin of these results see PubChem BioAssay (EPA / NIEHS).
